Assay outcomes: PubChem BioAssay, The Scripps Research Institute Molecular Screening Center
TTR transcr act: TTR transcription activation, primary screen; SH-SY5Y TTR promoter Gaussia luciferase, luminescence; 100% = recombinant luciferase protein wells; activation, % at 16.7 µM; hit rate 1.3% among 92,000;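 active = activation above the mean of all tested compounds plus 3 SD, cut at about 9.5% in these data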;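 also: cells exposed to compounds for one day before reading; 0% = median of all test compound wells on the plate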
TTR inh HuH7: counter-screen for TTR activators: TTR transcription inhibitors in HuH7 cells. HuH7 TTR promoter-Gaussia luciferase reporter, luminescence. AID 1117279. inhibition, % at 16.7 µM. shares compounds with TTR transcr act. hit rate 4% among 1,100;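 active = average inhibition above the solvent-only control wells' mean plus 3 SD, cut at about 15% in these data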;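 also: 0% = cells with DMSO only and 100% = cells with inhibitor control FD; inhibitors lower well luminescence so higher value means more inhibition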
TTR act confirm: human TTR transcription activation, confirmation. 1,100 tested, under 10 active. SHSY5Y TTR promoter Gaussia luciferase, luminescence; 100% = purified Lucia enzyme wells, no cells. AID 1117280. activation, % at 16.7 µM. shares compounds with TTR transcr act;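 active = mean activation above a set limit taken from the earlier primary screen, cut at about 11% in these data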;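 also: 0% = DMSO-treated cells and 100% = recombinant Lucia luciferase without cells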
* = called active by the depositor. The entries come from a sample that favours hits as a whole.

Screening CCOC(=O)c1cnc2cc(-c3ccc(C(C)(C)C)cc3)nn2c1N returned TTR transcr act -0.5.
CCCc1cc(=O)[nH]c(Nc2ccc(O)cc2)n1 was read as TTR transcr act 18.7*, TTR inh HuH7 0.1 and TTR act confirm 0.9.
`COc1cc(-c2cc(C(=O)OCC(=O)NC3CC3)c3ccccc3n2)cc(OC)c1OC` gave TTR transcr act -3.2.
For Cc1nnc(SCC(=O)Nc2nccs2)o1 the results were TTR transcr act 1.7.
Screening CS(=O)(=O)N1N=C(c2ccco2)CC1c1ccc(Br)cc1 (configuration not stated) returned TTR transcr act 17.7*, TTR inh HuH7 -18.6 and TTR act confirm -0.2.
For CC(C)CCNC(=O)[C@@H](Cc1ccccc1)NC(=O)CC[C@H]1O[C@@H](n2ccc(=O)[nH]c2=O)[C@H](O)[C@@H]1O the results were TTR transcr act -0.2.
`CC1(C)Oc2ccc3ccc(=O)oc3c2C[C@H]1O` gave TTR transcr act 1.5.
For CC(C)(C)OC(=O)C[C@@H]1C/C=C\C[C@H](CC(=O)NCCO)C(=O)N[C@@H](Cc2ccccc2)COC1=O the results were TTR transcr act 2.1.
`O=C(Nc1sc2c(c1-c1nc3ccccc3s1)CCNC2)C(F)F` gave TTR transcr act 0.0.
Screening CCCCOc1ccc(C(=O)NC2CCCCN(Cc3ccc(C)cc3)C2=O)cc1 (configuration not stated) returned TTR transcr act -2.1.
O=C(Nc1ccc(F)cc1)N(Cc1cccs1)Cc1cc2cc3c(cc2[nH]c1=O)OCO3 was read as TTR transcr act 27.5*, TTR inh HuH7 -27.0 and TTR act confirm 0.1.
CC1C(=O)N(Cc2cn(CCC3OCCO3)nn2)CCS(=O)(=O)N1Cc1ccc(-c2ccc(F)cc2)cc1 (configuration not stated) was read as TTR transcr act -0.5.
Screening Nc1nc(-c2ccccc2)cn1/N=C/c1ccccc1 returned TTR transcr act 1.0.
`COc1cccc(CC2(CO)CCCN(Cc3cn[nH]c3-c3cc(C)ccc3C)C2)c1` (configuration not stated) gave TTR transcr act 1.9.
For CSC1=NCCN1C(=O)Cc1ccc(F)cc1 the results were TTR transcr act 10.1*, TTR inh HuH7 -1.9 and TTR act confirm -0.8.
Screening COC(=O)C[C@@H]1C=C[C@H](NC(=O)Nc2cc(F)ccc2F)[C@@H](CO)O1 returned TTR transcr act 0.8.
CC(C)C[C@H](NC1(C(=O)NCCc2c[nH]c3ccccc23)CCN(C)CC1)C(=O)NCCCc1ccccc1 was read as TTR transcr act -1.4.
O=C(O)c1ccccc1SC1CC(=O)N(c2cccc3ccccc23)C1=O (configuration not stated) was read as TTR transcr act 0.7.
`COc1ccc(C2CC(c3cccs3)=NN2C(=S)Nc2ccccc2)cc1OC` (configuration not stated) gave TTR transcr act 1.1.
For COc1cccc(NC(=O)COC(=O)c2c3c(nc4ccccc24)CCC(C)C3)c1 (configuration not stated) the results were TTR transcr act 10.7*, TTR inh HuH7 -2.5 and TTR act confirm -0.3.
CCCCNc1nc2sc3c(c2c(=O)n1-c1cccc(Cl)c1)CCN(C)C3 was read as TTR transcr act 101.8*, TTR inh HuH7 -9.1 and TTR act confirm 0.6.
Screening C=CCN1[C@@H](C)[C@H](c2ccccc2)Oc2cccc(NCCc3ccccc3)c2S1(=O)=O returned TTR transcr act -1.4.
Screening Cc1ccc(C(=O)Nc2c[nH]c(=O)[nH]c2=O)cc1 returned TTR transcr act 3.4.
CC1CN(C2CCCCC2)C(=S)NC1=O (configuration not stated) was read as TTR transcr act 1.7.
`Cc1ccc(NC(=O)CC2OC(=O)c3ccccc32)cc1S(=O)(=O)N1CCOCC1` (configuration not stated) gave TTR transcr act -2.4.
Screening CC1=C(C(=O)OC(C)C)C(c2cccs2)N2C(=O)CCSC2=N1 (configuration not stated) returned TTR transcr act -2.2.
S=c1[nH]ncn1/N=C/c1ccccc1 was read as TTR transcr act 17.5*, TTR inh HuH7 -4.6 and TTR act confirm -0.4.
`CCC(c1nnc(SCC(=O)Nc2ccc(C(N)=O)cc2)n1Cc1ccccc1)N(C)C` (configuration not stated) gave TTR transcr act -0.4.
`COc1ccc(-c2nnc(SCC(=O)NCc3cccs3)n2C(C)C)cc1` gave TTR transcr act 11.4*, TTR inh HuH7 -10.2 and TTR act confirm 1.7.
For CCN1C(=O)[C@H]2[C@H]3CN=C(SCc4ccc(Cl)cc4)N3[C@@](CC)(C(=O)OC)[C@H]2C1=O the results were TTR transcr act -1.4.
For COc1ccc(S(=O)(=O)N2Cc3ccccc3CC2C(=O)Nc2ccc(O)cc2)cc1OC (configuration not stated) the results were TTR transcr act 1.5.
CN1OC[C@@H]2CN[C@H](c3cccc(N4CCOCC4)c3)C[C@@H]21 was read as TTR transcr act -0.2.
Screening O=C(Nc1cccc(C(F)(F)F)c1)c1ccc(-c2ccc(F)c(F)c2)c2ccoc12 returned TTR transcr act 0.2.
For COc1ccc2c(c1)sc(=N)n2CC(=O)Nc1cc(C)cc(C)c1 the results were TTR transcr act 0.8.
Screening O=C(O)CCc1nc(-c2cccs2)no1 returned TTR transcr act -1.5.
`COc1ccccc1NC(=O)C(C)OC(=O)C1CCN(S(=O)(=O)c2ccccc2C(F)(F)F)CC1` (configuration not stated) gave TTR transcr act 0.4.
C=CCN1C(=NC(=O)COc2ccc(Cl)cc2)SC2CS(=O)(=O)CC21 (configuration not stated) was read as TTR transcr act 0.0.
For CCC(C)[C@H]1CNCCN1CCC12CC3CC(CC(C3)C1)C2 (some centres not stated) the results were TTR transcr act 0.1.
Screening CC1=C(C(=O)N(C(C)C)C(C)C)CC(CC(=O)NCc2cccc3ccccc23)C(=O)N1CCC1=CCCCC1 (configuration not stated) returned TTR transcr act -0.8.
For COc1ccc(C2CC(c3ccc(OC)c(OC)c3)=NN2S(C)(=O)=O)cc1 (configuration not stated) the results were TTR transcr act -0.8.
C[C@H]1[C@@H](N(C)C)CC[C@@]23CCCN2C(=O)CCC[C@@H]13 was read as TTR transcr act -0.5.
Screening O=C(NNC(=O)c1cccc(Br)c1)Nc1ccc(Cl)cc1 returned TTR transcr act -0.5.
Screening O=C(CSc1nc2ncc(Cl)cc2[nH]1)NCC(=O)Nc1ccc(F)c(F)c1F returned TTR transcr act 10.6*, TTR inh HuH7 -11.1 and TTR act confirm 0.1.
Screening Cc1ccc(NC(=O)CSc2nc(N)cc(=O)[nH]2)cc1S(=O)(=O)N1CCCCCC1 returned TTR transcr act 0.9.
`CCOC(=O)[C@H]1[C@H]2COc3cc(OC)ccc3[C@@H]2N2C(=O)c3cc(F)ccc3NC(=O)[C@@]12C` gave TTR transcr act 3.3.
For CSc1ccc(S(=O)(=O)N2CCC(C(=O)NC3CC3)CC2)cc1 the results were TTR transcr act 17.8*, TTR inh HuH7 -17.6 and TTR act confirm 0.9.
COc1ccc(Oc2c(Cl)cnn(-c3ccc(C(C)C)c(C)c3)c2=O)cc1 was read as TTR transcr act 1.3.
For CCOc1cc(NC(=O)c2ccco2)c(OCC)cc1NC(=O)CCc1ccccc1OC the results were TTR transcr act -1.5.
For CC(C)(N[C@@H](Cc1ccccc1)C(=O)NCCCc1ccccc1)C(=O)NCc1ccccc1 the results were TTR transcr act 0.6.
